Data: PubChem BioAssay (NCATS)
Values joined by “and” are separate entries in the source; they are usually repeats but may differ in a detail not shown here. Equal entries are not always repeated. Records with an inconclusive call do not appear. The source holds several records for some structures; these can differ, active in one and inactive in another. Active and inactive are the calls of the source. Calls come from the whole dose curve; as a rule, active = well fitted cell-killing curve with a large enough effect; inconclusive = small, poorly fitted or top-dose-only effect, or effect the other way; inactive = no such curve, though single readings can be large or run the other way.

experiment: Viability qHTS for spleen associated tyrosine kinase inhibitor (SYKi) drug resistant MV4-11 cells (AID 1963824); settings: SYKi-resistant MV4-11 viability, CellTiter-Glo, 72 h; series mostly up to 45 µM; viability, % of control: at the top concentration; note: nearly all actives have a fitted effect of over 35% in size
In short: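 SYK-inhibitor-resistant MV4-11 AML cells were seeded at 500 per well onto compound and cultured 72 hours (37 °C, 5% CO2). CellTiter-Glo was then added, and after 10 min at room temperature, luminescence gave viability.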
Potency is the fitted concentration of half-maximal effect.

SMILES | viability, % of control | Potency
O=C(O)c1ccc2c3c1cccc3c(=O)n1c3ccccc3nc21 | 79.9% (inactive) | –
Cn1nccc1-c1ccccc1Oc1ccc(S(=O)(=O)Nc2nccs2)cc1C#N | – | 13 µM (active)
Cc1ccc(NS(=O)(=O)c2cc3c(cc2Cl)CCC(=O)N3)cc1Cl | – | 9.2 µM (active)
Cc1c(CN2CCN(C(=O)C(C)O)CC2)sc2c(N3CCOCC3)nc(-c3cnc(N)nc3)nc12 (stereo not given) | – | 0.366 µM (active)
Cc1ccc(S(=O)(=O)Nc2ccccc2N2CCCCC2)s1 | – | 18.4 µM (active)
COC1CC(O[C@H]2CC[C@]3(C)C4CC[C@]5(C)C(C6=CC(=O)OC6)=CCC56OC46CC[C@@H]3C2)OC(C)C1O[C@@H]1O[C@H](CO[C@@H]2O[C@H](CO)[C@@H](O)[C@H](O)[C@H]2O)[C@@H](O)[C@H](O)[C@H]1O (stereo not given in full) | – | 1.38 µM (active)
CNC(=O)c1ccccc1Sc1ccc2c(/C=C/c3ccccn3)n[nH]c2c1 | – | 8.41 µM (active) and 1.3 µM (active) and 3.32 µM (active)
CC1=C2CC3OC3(C)CCC3OC3(C)CC2OC1=O (stereo not given) | – | 3.66 µM (active)
CC1OC(O[C@H]2[C@@H](O)C[C@@]3(C)C([C@H](O)C[C@]4(C)C3CC=C3C5CC(C)(C)CC[C@]5(C(=O)OC5OC(CO)C(O)C(O)C5OC5OCC(OC6OCC(OC7OCC(O)C(O)C7O)C(O)C6O)C(OC6OCC(O)(CO)C6O)C5O)CC[C@]34C)[C@]2(C)CO)C(O)C(O)C1O (stereo not given in full) | 97% [at 9.25 µM] (inactive) | –
C[C@@H]1CC[C@]2(C(=O)O[C@@H]3O[C@H](CO[C@@H]4O[C@H](CO)[C@@H](O[C@@H]5O[C@@H](C)[C@H](O)[C@@H](O)[C@H]5O)[C@H](O)[C@H]4O)[C@@H](O)[C@H](O)[C@H]3O)CC[C@]3(C)C(=CCC4[C@@]5(C)C[C@@H](O)[C@H](O)[C@@](C)(CO)C5CC[C@]43C)C2[C@H]1C (stereo not given in full) | 113% [at 9.25 µM] (inactive) | –
Cc1cc(C)c(CNC(=O)c2cc(-c3ccc(CN4CCOCC4)cc3)cc3c2cnn3C2CCCC2)c(=O)[nH]1 | – | inactive and 14.8 µM (active)
Cc1nc2sccn2c(=O)c1CCN1CCC(=C(c2ccc(F)cc2)c2ccc(F)cc2)CC1 | – | 11.9 µM (active)
CC(C)C[C@@H](N)C(=O)N[C@H]1C(=O)N[C@@H](CC(N)=O)C(=O)N[C@H]2C(=O)N[C@H]3C(=O)N[C@H](C(=O)N[C@H](C(=O)O)c4cc(O)cc(O)c4-c4cc3ccc4O)[C@H](O)c3ccc(c(Cl)c3)Oc3cc2cc(c3O[C@@H]2O[C@H](CO)[C@@H](O)[C@H](O)[C@H]2O[C@H]2C[C@](C)(N)[C@H](O)[C@H](C)O2)Oc2ccc(cc2Cl)[C@H]1O | 87.8% [at 17.3 µM] (inactive) | –
CC1=C(c2ccc(NC(=O)c3c(F)cccc3F)cc2)CN(c2nccs2)CC1 | – | 2.59 µM (active)
CCNC(=O)Nc1ccc(-c2nc3c(c(N4CCOCC4C)n2)CCN(C2COC2)C3)cc1 (stereo not given) | – | 1.16 µM (active)
Cc1ccc(C)c(-c2cc(C(F)(F)F)nn2-c2ccc(S(N)(=O)=O)cc2)c1 | – | 14.6 µM (active)
COc1ccc(/C=C/C(N)=O)cc1OC | 99.6% (inactive) | –
CCC(C)/C=C(C)/C=C/C1=CC2=C(Cl)C(=O)C(C)(OC(C)=O)C(=O)C2=CN1C(CCC(=O)O)C(=O)O (stereo not given) | 76.2% [at 17.3 µM] (inactive) | –
CCCCCCCCn1cc(CN(CC)CC)c2cc(-c3cnc(N)nc3)ccc21 | – | 2.59 µM (active)
CC1(C)SC2C(NC(=O)[C@H](C(=O)O)c3ccsc3)C(=O)N2C1C(=O)O (stereo not given in full) | 99.5% (inactive) | –

SMILES | viability, % of control | Potency
COc1ncc(Nc2ncc([C@@H](C)N3CCN(S(C)(=O)=O)CC3)cc2-c2nc(C)nc(N)n2)cc1F | 64.6% (inactive) | –
CC(Cc1cccc(C(F)(F)F)c1)NCCOC(=O)c1ccccc1 (stereo not given) | 85.5% (inactive) | –
CCOc1ccc2nc(SCCN3CCOCC3)[nH]c2c1 | 73.3% (inactive) | –
COc1c2c(c(C)c3c1C(=O)OC3)OC1(C)CC(O)C34OC(OC)(CC(O)C3(C)C1C2)OC4(C)C (stereo not given) | – | 10 µM (active)
COc1cc2c(Nc3cc(F)c(Cl)c(Cl)c3)ncnc2cc1OCC1CCCN(C)CCC1 | – | 2.59 µM (active)
CC1(C)C[C@H]2C3=CCC4[C@@]5(C)CC[C@H](O[C@H]6O[C@H](C(=O)O)[C@@H](O)[C@H](O)[C@H]6O[C@H]6O[C@H](CO)[C@@H](O)[C@H](O)[C@H]6O[C@@H]6O[C@H](CO)[C@@H](O)[C@H](O)[C@H]6O)[C@](C)(CO)C5CC[C@@]4(C)[C@]3(C)CC[C@@]2(C)[C@H](O[C@@H]2OC[C@H](O)[C@H](OC3O[C@H](CO)[C@@H](O)[C@H](O)[C@H]3O)[C@H]2O)[C@@H]1O (stereo not given in full) | 93.8% [at 9.25 µM] (inactive) | –
CC(=O)C1=CCC2C3CC=C4CC(O)CC(O)C4(C)C3C(O)CC12C (stereo not given) | – | 16.1 µM (active)
C=C[C@H]1[C@H](O[C@@H]2O[C@H](CO)[C@@H](O)[C@H](O)[C@H]2O)OC=C(C(=O)OC)[C@H]1C[C@@H]1c2cc(O)c(O)cc2CCN1C(C)=O | 98.8% [at 17.3 µM] (inactive) | –
CCCCCCCCCCC(O)C1C=CC2C(=O)N(c3ccccc3)C(=O)C2N1Nc1ccc([N+](=O)[O-])cc1 (stereo not given) | – | 11.6 µM (active)
COc1ccccc1Oc1c(NS(=O)(=O)c2ccc(C)cn2)nc(-c2ccncc2)nc1OC | 79.1% (inactive) | –
Cc1ccn(-c2cc(Cl)ccc2[C@@H](Oc2cc(-c3ccc(C[C@H](N)C(=O)O)cc3)nc(N)n2)C(F)(F)F)n1 | – | 20.6 µM (active)
O=C1NC(=O)/C(=C\c2ccc(-c3ccc(F)cc3O)o2)S1 | – | 11.6 µM (active)
COc1ccccc1-c1ccc(-c2cn(C(=O)N3CCCCC3Cc3ccccc3)nn2)cc1 (stereo not given) | – | 14.6 µM (active)
COc1cc(OC)cc(-c2ccc3c(-c4ccc(F)cc4)[nH]nc3n2)c1 | 91.8% (inactive) | –
CC1(C)CCCC2(C)C3=C(C(=O)OC3O)C(O)CC12 (stereo not given) | 93.6% (inactive) | –
CN1CCN(C(=O)c2cc3cc(Cl)ccc3[nH]2)CC1 | – | 8.2 µM (active)
CCCSc1nc(NC2CC2c2ccc(F)c(F)c2)c2nnn(C3CC(OCCO)C(O)C3O)c2n1 (stereo not given) | – | 20.6 µM (active)
COC(=O)C#Cc1ccc([N+](=O)[O-])cc1 | – | 2.59 µM (active)
Fc1ccc(C(c2ccc(F)cc2)N2CCN(C/C=C/c3ccccc3)CC2)cc1 | – | 21.1 µM (active)
O=c1[nH]c2cccc(N3CCN(Cc4ccc(-c5ccccc5)cc4)CC3)c2o1 | – | 20.6 µM (active)
